The values that follow come from PubChem BioAssay.

Assay [1] is described as follows: liver-stage malaria parasite load reduction – cell-based, known kinase inhibitor set, luminescence, hepatoma host viability (AID 624392).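 Further: infected cells incubated roughly two days before readout.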 The note with it: Plasmodium liver stage in hepatoma cells, luciferase luminescence, concentration not given here; liver cell % of control: measured here: host liver cell viability; parasite % of control: stronger effect = lower value.
Assay [2] is described as follows: altered dexamethasone sensitivity, NF-kB reporter, cell-based, luciferase, IL-1B stimulus (AID 624486).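 On percent of negative control (+Dex): 100% = mean signal of vehicle control wells on the plate.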 The note with it: IL-1B + dexamethasone, luminescence; percent of negative control (+Dex): actives lie on both sides, concentration not given here; z-score: measured here: IL-1B alone, no Dex.
Assay [3] can be described thus: C. elegans survival during P. aeruginosa infection – whole organism (AID 651566).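 Further: tested at 14 µM; sign flipped so higher z means a lower ratio.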 The note with it: C. elegans killed by P. aeruginosa, survival ratio.
A short description of assay [4]: pro-inflammatory signaling induction in mouse macrophages – cell-based, murine, luminescence (AID 652131). To be noted: murine macrophage pro-inflammatory reporter, stronger effect = higher value.
Assay [5] has as its target Cellular tumor antigen p53 (Homo sapiens) (UniProt P04637). The assay can be described thus: GFP-p53 level modulators in HPV16+ cells – imaging, known kinase inhibitor set, EGFP/DsRed ratio (AID 1053116).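 Further: cells exposed to compounds for 24 h at 37 °C before reading.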 The note with it: GFP-p53 stability, stronger effect = higher value; EGFP object count: measured here: GFP-p53 positive objects count.
The nature of assay [6]: inducers of IRF3 signaling, differentiated THP-1 – cell-based, PMA-stimulated THP-1, luminescence (AID 1053176). To be noted: PMA-differentiated THP-1, IRF3 reporter luminescence; stronger effect = higher value.
Assay [7] can be described thus: MELAS cybrid and Rieske KO viability enhancers – cell-based, MELAS cybrids, Rieske KO mouse fibroblasts, CellTiter-Glo, primary screen (AID 1508586;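 active means mean z-score across replicates of 1.96 or higher in either the MELAS or the Rieske mutant cell line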;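 further: z relative to plate mean and SD of compound and empty wells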). The note with it: low glucose. Background: Cellular ATP, detected with luciferase, serves as a proxy for viable cell number.
[8] abbreviates: MELAS cybrid survival, CellTiter-Glo 48 h, stronger effect = higher value.
Setting [9] is: Rieske KO mouse fibroblast survival, CellTiter-Glo 72 h.

“And” between values parts separate entries of the source, which are not always exact repeats. Equal values may be shown once. Where a structure was tested more than once in an assay, its records may differ in their call. The source made the active and inactive calls. Unless noted, how the calls were made is not given here.

Cellular tumor antigen p53 (Homo sapiens), sequence (P04637 whole entry, looked up): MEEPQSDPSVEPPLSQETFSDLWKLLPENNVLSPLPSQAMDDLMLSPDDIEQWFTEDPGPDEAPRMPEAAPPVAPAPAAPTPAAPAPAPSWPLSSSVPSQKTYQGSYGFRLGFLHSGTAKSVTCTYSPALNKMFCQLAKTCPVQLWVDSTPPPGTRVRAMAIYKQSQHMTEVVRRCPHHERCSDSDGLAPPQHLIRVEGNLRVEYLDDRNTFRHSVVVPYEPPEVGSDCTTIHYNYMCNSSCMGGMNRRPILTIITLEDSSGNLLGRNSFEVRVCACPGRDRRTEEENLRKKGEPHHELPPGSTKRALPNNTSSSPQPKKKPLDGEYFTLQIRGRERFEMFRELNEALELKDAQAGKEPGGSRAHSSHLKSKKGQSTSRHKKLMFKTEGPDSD

In the case of `COc1ccc(-c2cc3c(N)ncnc3o2)cc1`, the liver cell % of control in assay [1] worked out at 106%. In addition, the parasite % of control in assay [1] was 203% (inactive). The percent of negative control (+Dex) in assay [2] was 118% (inactive). For the same compound, the z-score was 2.92 in assay [2]; 0.775 (inactive) in assay [3]; 1.8 (inactive) in assay [4]; 1.14 (inactive) in assay [7] (setting [8]); 0.359 in assay [7] (setting [9]). Besides, the EGFP object count in assay [5] stood at 6.5. The EGFP/DsRed ratio in assay [5] was 0.215 (inactive). The fraction signal in assay [6] was -0.014 (inactive).
As to `CN1CCC(C(=O)Nc2n[nH]c3nc(-c4ccc(O)cc4)c(Br)cc23)CC1`, the liver cell % of control in assay [1] was 51.2% and 53.8%. Further, in assay [1], the parasite % of control was 292% (inactive) and 294% (inactive). Also, the percent of negative control (+Dex) in assay [2] is 108% (inactive) and 100% (inactive). The z-score is -0.82 and -0.48 in assay [2]; 0.21 (inactive) and -0.175 (inactive) in assay [3]; -0.483 (inactive) and -0.641 (inactive) in assay [4]; -0.719 (inactive) and 2.2 (active) in assay [7] (setting [8]); -0.17 and -0.0758 in assay [7] (setting [9]). In addition, in assay [5], the EGFP object count was 2.5 and 3. In assay [5], the EGFP/DsRed ratio is 0.0956 (inactive) and 0.0438 (inactive). For the same compound, the fraction signal in assay [6] was 0.0155 (inactive) and 0.0035 (inactive).
For `NCc1ccc(-n2c(-c3nonc3N)nc3cnccc32)cc1`, the liver cell % of control in assay [1] turned out to be 104%. Also, the parasite % of control in assay [1] is 162% (inactive). Further, the percent of negative control (+Dex) in assay [2] was 58% (inactive). Besides, the z-score in assay [2] was -3.59; in assay [3], -0.655 (inactive); in assay [4], -1.05 (inactive); in assay [7] (setting [8]), -0.95 (inactive); in assay [7] (setting [9]), -0.216. In addition, in assay [5], the EGFP object count came to 1. For the same compound, the EGFP/DsRed ratio in assay [5] was 0.0079 (inactive). The fraction signal in assay [6] was 0.003 (inactive).
As for `CCN(CC)Cc1ccc(Nc2nccc(-c3cnn4ncccc34)n2)cc1`, the liver cell % of control in assay [1] was determined as 52.3%. Moreover, the parasite % of control in assay [1] was 12.5% (active). The percent of negative control (+Dex) in assay [2] is 3% (active). For the same compound, the z-score in assay [2] is -9.2; in assay [3] it was -0.59 (inactive); in assay [4], -2.04 (inactive); in assay [7] (setting [8]), 0.539 (inactive); in assay [7] (setting [9]), 1.65. For the same compound, the EGFP object count in assay [5] came out at 3. Further, the EGFP/DsRed ratio in assay [5] is 0.0517 (inactive). In addition, the fraction signal in assay [6] was 0.0075 (inactive).
On to `CNC(=O)c1cncc(/C=C/c2c(Cl)cccc2Cl)c1`, for which the liver cell % of control in assay [1] is 138%. Also, the parasite % of control in assay [1] is 48.1% (inactive). Besides, the percent of negative control (+Dex) in assay [2] was 92% (inactive). For the same compound, the z-score in assay [2] is 0.3; in assay [3], 0.1 (inactive); in assay [4], 0.203 (inactive); in assay [7] (setting [8]), 0.726 (inactive); in assay [7] (setting [9]), 0.293. The EGFP object count in assay [5] amounted to 5.5. Further, the EGFP/DsRed ratio in assay [5] was 0.562 (inactive). Further, the fraction signal in assay [6] was -0.0025 (inactive).
`C[C@@H](Oc1cc(-n2cnc3ccc(OC[C@@H](O)CO)cc32)sc1C(N)=O)c1ccccc1Cl` came in with a liver cell % of control in assay [1] of 94.6%. Moreover, in assay [1], the parasite % of control is 81.9% (inactive). In assay [2], the percent of negative control (+Dex) is 90% (inactive). Further, the z-score in assay [2] was -0.93; in assay [3] it was 0.155 (inactive); in assay [4], -1.41 (inactive); in assay [7] (setting [8]), -0.759 (inactive); in assay [7] (setting [9]), 0.965. In addition, in assay [5], the EGFP object count came out at 5. For the same compound, the EGFP/DsRed ratio in assay [5] is 0.0656 (inactive). Moreover, the fraction signal in assay [6] is -0.0045 (inactive).
For the compound `COc1ccc2ncnc(Nc3ccc(OCc4ccccc4)cc3)c2c1`, the liver cell % of control in assay [1] came out at 120%. Besides, the parasite % of control in assay [1] was 92.8% (inactive). For the same compound, the percent of negative control (+Dex) in assay [2] is 88% (inactive). Also, the z-score was -0.885 in assay [2]; 0.35 (inactive) in assay [3]; 1.39 (inactive) in assay [4]; -0.876 (inactive) in assay [7] (setting [8]); -0.262 in assay [7] (setting [9]). In assay [5], the EGFP object count is 4. The EGFP/DsRed ratio in assay [5] was 0.134 (inactive). In assay [6], the fraction signal was -0.023 (inactive).
Consider `N#Cc1ccc(Oc2nccc(-c3c(-c4ccc(F)cc4)ncn3C3CCNCC3)n2)cc1`, for which, in assay [1], the liver cell % of control is 76.8%. The parasite % of control in assay [1] was 142% (inactive). Further, the percent of negative control (+Dex) in assay [2] was 90.5% (inactive). The z-score in assay [2] was 0.29; in assay [3], 0.255 (inactive); in assay [4], -0.275 (inactive); in assay [7] (setting [8]), -0.193 (inactive); in assay [7] (setting [9]) it was -0.456. The EGFP object count in assay [5] was 1. Besides, the EGFP/DsRed ratio in assay [5] is 0.00276 (inactive). In addition, the fraction signal in assay [6] is -0.0025 (inactive).
In assay [1], `COc1cc(/C=N/Nc2ncnc3c2cnn3Cc2ccccc2)ccc1O` showed a liver cell % of control of 94.9%. For the same compound, the parasite % of control in assay [1] is 99.3% (inactive). The percent of negative control (+Dex) in assay [2] is 85% (inactive). Further, the z-score in assay [2] was -0.18; in assay [3], -0.52 (inactive); in assay [4], 1.23 (inactive); in assay [7] (setting [8]), 1.43 (inactive); in assay [7] (setting [9]), 0.207. Besides, the EGFP object count in assay [5] came out at 100. Further, the EGFP/DsRed ratio in assay [5] is 1.43 (active). In addition, the fraction signal in assay [6] was 0.0995 (inactive).
In assay [1], `COc1ccc(-c2nn3ncccc3c2-c2ccnc(Nc3ccc(F)c(F)c3)n2)cc1` showed a liver cell % of control of 177%. The parasite % of control in assay [1] was 16.9% (inactive). Also, the percent of negative control (+Dex) in assay [2] was 75.5% (inactive). Further, the z-score in assay [2] was -0.785; in assay [3], 1.61 (inactive); in assay [4], -0.312 (inactive); in assay [7] (setting [8]), 1.01 (inactive); in assay [7] (setting [9]) it was -0.0344. For the same compound, the EGFP object count in assay [5] worked out at 4.5. The EGFP/DsRed ratio in assay [5] is 0.039 (inactive). Also, the fraction signal in assay [6] was 0.0025 (inactive).
